# ALOX12 inh – blocks human arachidonate 12S-lipoxygenase | P18054 | purified 12hLO, xylenol orange hydroperoxide absorbance | Potency, µM (titrated, usually from 108 µM), inactives show top-dose activity change, negative = inhibition, usual class: inhibitors | hit rate 1.1% among 580,000; note: potency is the fitted concentration of half-maximal effect
# Target sequence (P18054 whole entry, looked up): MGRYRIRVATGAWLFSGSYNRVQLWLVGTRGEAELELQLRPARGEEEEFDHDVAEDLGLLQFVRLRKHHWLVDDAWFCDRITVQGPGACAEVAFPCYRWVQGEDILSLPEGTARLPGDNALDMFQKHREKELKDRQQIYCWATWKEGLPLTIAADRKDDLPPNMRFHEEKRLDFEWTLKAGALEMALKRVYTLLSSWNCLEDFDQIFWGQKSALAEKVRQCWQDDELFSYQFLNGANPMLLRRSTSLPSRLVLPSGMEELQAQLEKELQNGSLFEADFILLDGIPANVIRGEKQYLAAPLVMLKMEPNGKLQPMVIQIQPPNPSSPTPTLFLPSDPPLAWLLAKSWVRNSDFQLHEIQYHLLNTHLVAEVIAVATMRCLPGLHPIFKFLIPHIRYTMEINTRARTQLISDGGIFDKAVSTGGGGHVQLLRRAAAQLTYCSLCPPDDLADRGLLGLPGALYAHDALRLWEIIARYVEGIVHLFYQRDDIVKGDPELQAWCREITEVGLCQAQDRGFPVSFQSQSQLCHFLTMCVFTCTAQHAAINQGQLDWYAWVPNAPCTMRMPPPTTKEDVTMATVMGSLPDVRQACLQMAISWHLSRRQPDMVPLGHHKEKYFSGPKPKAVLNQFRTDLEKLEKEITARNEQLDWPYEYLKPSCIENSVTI
#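 Purified human 12hLO (150 nM final) in 25 mM Hepes, 0.01% Triton X-100, pH 7.0 was preincubated 15 min at room temperature with compound. Then 40 uM arachidonic acid was added, 30 min. Hydroperoxide was read by Fe-XO absorbance ratio 573/405 nm.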
# HT1080NT lethal – kills 2HG-producing HT-1080-NT fibrosarcoma cells; hit rate 1.6% among 360,000; HT-1080-NT fibrosarcoma viability, CellTiter-Glo ATP luminescence, 48 h; Potency, µM (doses to about 46.1 µM), inactives show at the highest dose activity, negative = less viability, most hits filed as cytotoxic;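 note: NT is the 2HG producing partner of a matched IDH1 knockdown line; potency is the fitted concentration of half-maximal effect; 0% = DMSO-treated cells and -100% = media-only wells without cells; nearly all actives have a fitted effect of over 55% in size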
#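 Luminescent CellTiter-Glo readout after 48 hours of compound exposure at 37 degrees C defined viability of HT-1080-NT cells. Activity was normalized to DMSO wells and cell-free media wells; concentration-response curves were fitted and assigned curve classes.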
# TDP1 cell CPT – DT40-hTDP1 cell growth loss with CPT. chicken DT40 Tdp1-/-;hTDP1 cells + 20 nM CPT, ATP luminescence, 48 h. Potency, µM (doses to about 46.2 µM), for the others: at the top dose activity change, negative = growth inhibition, usual class: inhibitors. hit rate 12% among 420,000; note: potency is the fitted concentration of half-maximal effect; nearly all actives have a fitted effect of over 55% in size
#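 Chicken DT40 Tdp1-/- cells complemented with human TDP1, 400 cells/well, exposed to compounds plus 20 nM camptothecin for at least 48 h at 37 C; viability read as ATP content by CellTiter-Glo luminescence.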
# DT40 TDP1 no CPT – qHTS for Inhibitors of human tyrosyl-DNA phosphodiesterase 1 (TDP1): qHTS in cells in absence of CPT; AID 686978, 2013; hit rate 15% among 420,000; Potency, µM (top dose mostly 46.2 µM), inactives show at the highest dose activity change, negative = growth inhibition, most hits filed as inhibitors; DT40 Tdp1-/- hTDP1 cells, no CPT, ATP luminescence, 48 h; note: potency is the fitted concentration of half-maximal effect; nearly all actives have a fitted effect of over 55% in size
#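 Cells were dispensed at 400 per well, compounds added by pin tool, plates incubated ≥48 hr at 37 °C, then CellTiter-Glo added for 30 min at room temperature before luminescence reading. Line: DT40 Tdp1-/- complemented with hTDP1; camptothecin omitted.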
# HT1080 IDH1KD tx – HT-1080 IDH1 knockdown cell toxicity (counter line); HT-1080 IDH1 knockdown viability, ATP luminescence, 48 h; Potency, µM (series often up to 46.1 µM), for inactives: top-dose activity, negative = toxicity, usual class: cytotoxic; hit rate 2% among 360,000;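 note: potency is the fitted concentration of half-maximal effect; 0% = DMSO wells and -100% = cell-free medium wells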
#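 Cytotoxicity counter-line: IDH1KD HT-1080, 48 h, CellTiter-Glo. Curves classed by r2, magnitude and activity.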
# IL-1B inflam inh – inflammasome signaling inhibition, IL-1 beta readout; AID 743279; activity change, % at 57.5 µM; hit rate 4.7% among 360,000; THP-1 LPS/ATP IL-1B secretion, AlphaLISA, 16 h; active compounds read low; in the data active = activity change below about -50%; inconclusive = mostly about -30% to -49%
#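 THP-1 cells pretreated 1 hr with compounds (up to 57.5 uM final), then stimulated with LPS (250 ng/mL final) plus ATP (1.25 mM final); secreted IL-1B measured by AlphaLISA after 16 hr, decreased signal indicating inhibition.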
# * = called active by the depositor; ? = inconclusive; nt = no result shown; [ ] = remark or other dose. Shown is part of a subset that was picked to be rich in hits. Unless noted, calls come from the whole dose curve; as a rule, active = well fitted curve in the direction sought with a large enough effect; inconclusive = small, poorly fitted or top-dose-only effect, or another doubt; inactive = no such curve, though single readings can be large; an effect the other way counts as inactive or inconclusive. Unless noted, % is set by controls: 0 for no effect and ±100 for the full control effect.
SMILES,ALOX12 inh,HT1080NT lethal,TDP1 cell CPT,DT40 TDP1 no CPT,HT1080 IDH1KD tx,IL-1B inflam inh
COc1cc(NC(=O)CSc2nc(=O)n(CCCN3CCOCC3)c3c2CCC3)cc(OC)c1,-15.5%,3.3%,?,-17.9%,-8.5%,-8.4
Cc1ccc(C(C)C)c(OCC(=O)NC(=S)Nc2ccccc2N2CCOCC2)c1,-11.5%,?,23.1µM*,16.4µM*,?,0.0
COc1ccc(Cl)cc1NC(=O)COc1ccccc1F,13.3%,nt,nt,nt,nt,nt
COc1ccc2c(c1)CCc1c(C(=O)NCCc3ccc(OC)c(OC)c3)noc1-2,-4.0%,9.5%,?,12.6µM*,-7.4%,-16.7
COc1ccc(Cn2c(C3CC3)nc3ccc(NC(=O)c4cccnc4)cc3c2=O)cc1,nt,10.3µM*,7.31µM*,10.3µM*,10.3µM*,-70.1*
COc1cccc(C(=O)Nc2ccc(-c3nnc(-c4ccco4)o3)cc2)c1,0.0%,-16.3%,?,10.3µM*,?,-19.0
COc1ccc(C(=O)CCN2CCCCCC2)cc1,-28.0%,?,3.16µM*,3.16µM*,10µM*,-3.9
NC(=O)c1cc(S(=O)(=O)N2CCCC2)ccc1OCCOc1ccccc1,-8.8%,4.3%,-5.3%,-22.0%,5.5%,-51.1*
O=S(Cc1cccc(C(F)(F)F)c1)Cc1cccc2ccccc12 (stereo not drawn),10.6%,nt,nt,nt,nt,nt
O=C(N/N=C/c1[nH]c2ccccc2c1Cl)c1cccc(Br)c1,?,-6.6%,4.1%,?,-1.2%,-83.9*
O=[N+]([O-])c1ccccc1OCCCOc1ccc(Cl)c2cccnc12,-20.7%,nt,nt,nt,nt,nt
CCc1c(C)c2ccc3c(c2oc1=O)CN(Cc1ccccc1)CO3,-0.7%,nt,nt,nt,nt,nt
Cc1ccc(NC2=C/C(=N/S(=O)(=O)c3cccs3)c3ccccc3C2=O)cc1,-16.9%,2.91µM*,1.84µM*,3.26µM*,4.11µM*,-88.9*
CC(c1ccccc1)N1C(=O)c2ccc(C(=O)Nc3ccc(Br)cc3C(=O)O)cc2C1=O (stereo not drawn),nt,4.3%,2.06µM*,?,10.8%,13.9
O=C(CCN1CCC2CCC(C2)C1)c1ccc(F)cc1 (stereo not drawn),-9.3%,13.5%,3.26µM*,2.91µM*,23.2%,-19.2
CCC(C)NC(=O)CCNC(=O)N1CCn2c1nc1ccccc12 (stereo not drawn),0.9%,nt,nt,nt,nt,nt
Nc1nc2c(s1)C(c1cccc(F)c1F)CC(=O)N2 (stereo not drawn),15.8µM*,nt,nt,nt,nt,nt
Fc1ccc(/C=N/Nc2nc3ccccc3[nH]2)cc1F,-5.3%,-2.4%,?,?,-3.6%,?
CCN(CC)c1ccc(CNc2nc3ccccc3n2C)cc1,-9.7%,-1.3%,-26.8%,-7.7%,-11.5%,-20.1
C[C@@H]1CN([C@H](C)CO)S(=O)(=O)c2ccc(Br)cc2O[C@@H]1CN(C)Cc1ccc(-c2ccccc2)cc1,-9.0%,18.4µM*,?,16.4µM*,16.4µM*,-0.8
O=C(NCC1CC1)Nc1ccc(Cl)cc1,0.0%,-7.9%,-15.0%,?,3.7%,-5.1
O=C1Nc2ccc(Cl)cc2[C@@](C#CC2CC2)(C(F)(F)F)O1,nt,nt,?,16.8µM*,nt,nt
CCO[C@H]1OC(C(=O)N2CCN(C)CC2)=C[C@@H](c2ccc(C(F)(F)F)cc2)[C@@H]1CCCO,-2.1%,1.6%,-3.7%,-0.7%,0.4%,1.8
Cc1c(CC(=O)O)c(=O)oc2cc(OCc3ccccc3Cl)ccc12,-0.3%,nt,nt,nt,nt,nt
CCOC(=O)[C@H]1[C@H]2COc3ccc(Br)cc3[C@H]2N2C(=O)CN(Cc3ccc(C)cc3)C(=O)[C@@]12C,?,-1.3%,?,?,-8.8%,-58.8*
SMILES,ALOX12 inh,HT1080NT lethal,TDP1 cell CPT,DT40 TDP1 no CPT,HT1080 IDH1KD tx,IL-1B inflam inh
CC(=O)NC(c1ccc(C(C)C)cc1)c1ccc2cccnc2c1O (stereo not drawn),-15.3%,?,2.59µM*,1.3µM*,?,167.5
COC(=O)CN(C(=S)Nc1ccc(F)cc1)C1CC(=O)N(c2ccccc2)C1=O (stereo not drawn),-26.0%,-2.9%,-16.2%,-22.3%,-1.6%,-15.6
Cc1c(-c2ccccc2)nc(-c2ccccc2)[nH]c1=O,?,10.4%,-12.2%,-15.7%,11.5%,0.0
CN(C(=O)CN1C(=O)C(c2ccccc2)=NC12CCCC2)c1ccccc1,36.0%,nt,nt,nt,nt,nt
CC(C(=O)Nc1ccc(C#N)cc1)N(C)CC(=O)Nc1ccccc1Br (stereo not drawn),9.6%,?,?,?,23.1µM*,-24.3
COc1c(/C=N/NC(N)=S)c(C)nn1-c1ccccc1,-14.8%,7.6%,?,?,10.0%,-7.6
CCc1nc2ccc(C(=O)NCCNC(C)=O)cn2c1N(C)Cc1ccc(OC)cc1,-28.2%,15.1%,-6.7%,-10.5%,7.1%,-6.4
CCCOc1ccc(C(C)=O)cc1CSc1nc(O)cc(=O)[nH]1,-16.4%,-1.8%,20.6µM*,9.2µM*,3.7%,16.9
COc1ccc(-n2c(CCc3ccccc3)nnc2SCC(=O)c2ccc(Cl)cc2)cc1,-15.6%,7.6%,?,?,-6.7%,?
COCc1nnc(NC(=O)Cn2ccc3ccc(Br)cc32)s1,24.0%,nt,nt,nt,nt,nt
COc1ccc(-c2cc(C(F)(F)F)nc(SCC(=O)NC(C)(C)C)n2)cc1,23.3%,nt,nt,nt,nt,nt
COc1cccc(-c2cnc3c(NC(C)=O)cc(-c4ccc(C(=O)N5CCOCC5)cc4)cn23)c1,1.5%,?,20.6µM*,18.4µM*,20.6µM*,?
Cc1cc(C)n(-c2nc3ccccc3nc2N2CCN(C(=O)c3ccc(Cl)cc3)CC2)n1,-18.5%,-25.5%,?,?,?,-58.7*
CC1(C)CC2(CC(c3ccccc3F)c3ccc(O)c(O)c3O2)NC(=S)N1 (stereo not drawn),-52.2%,-9.9%,?,23.1µM*,-0.7%,-6.1
CC(=O)NC12CC3CC(C1)CC(C(=O)Nc1nc4ccc(F)cc4s1)(C3)C2,-5.2%,-18.3%,?,25.9µM*,?,?
COc1ccccc1CNC(=O)c1nnn2cc(C)[nH]c(=O)c12,-8.9%,nt,nt,nt,nt,nt
O=C(Nc1ccc(Cl)cc1)C1CCN(c2ncnc3nc[nH]c23)CC1,-8.8%,nt,nt,nt,nt,nt
CC(C)C(C(=O)NCc1ccccc1)N(C)Cc1ccc(Cl)c(Cl)c1 (stereo not drawn),?,?,?,?,?,0.0
CC(C)CC(c1nnnn1Cc1ccco1)N1CCN(c2cccc(Cl)c2)CC1 (stereo not drawn),?,-19.8%,?,16.4µM*,-22.4%,-21.0
CN(CC(=O)Nc1ccc(S(=O)(=O)N2CCCC2)cc1)Cc1ccc(Cl)cc1Cl,-28.5%,-13.6%,18.4µM*,?,-13.8%,9.6
CC(C)N1C[C@@H]2OCC(=O)N(CC3CCCCC3)[C@@H]2C1,-0.8%[176 µM],nt,nt,nt,nt,nt
O=C(c1ccccc1)N(Cc1ccco1)C1CC1,-6.9%,nt,nt,nt,nt,nt
